Experimental findings from PMC5700166 are described below.

The target in the experiment is T1, GST-Nv-NF-kB (Ser allele) (Nematostella vectensis, UniProt A7UNT2 2-411).
T1 sequence: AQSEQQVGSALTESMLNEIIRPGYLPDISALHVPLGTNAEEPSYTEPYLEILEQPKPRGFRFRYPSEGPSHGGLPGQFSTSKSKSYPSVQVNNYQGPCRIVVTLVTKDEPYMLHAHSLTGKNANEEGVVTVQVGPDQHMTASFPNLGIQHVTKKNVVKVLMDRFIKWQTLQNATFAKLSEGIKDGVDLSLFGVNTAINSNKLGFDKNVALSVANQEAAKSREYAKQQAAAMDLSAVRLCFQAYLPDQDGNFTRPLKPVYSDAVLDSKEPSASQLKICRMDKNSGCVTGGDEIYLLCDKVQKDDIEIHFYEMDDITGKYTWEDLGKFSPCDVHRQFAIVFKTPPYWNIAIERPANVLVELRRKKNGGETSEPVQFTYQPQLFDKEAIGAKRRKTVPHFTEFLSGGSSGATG
Put plainly: protein-binding microarray (PBM); PBM: ~300 nM protein, 6 mM HEPES pH 7.8, 80 mM KCl, 0.5 mM EDTA, 0.5 mM EGTA, 6% glycerol, 35 ng/ul poly-dIdC, 1% milk, 1 h, room temperature; Ap Aiptasia and Nv Nematostella (sea anemones) / Co Capsaspora / Aq Amphimedon (sponge) / Dm Drosophila / Hu human; RHD is the Rel homology domain; high values mean tight binding. The conditions noted are these: dsDNA, one strand shown.
In turn, “CCGATTAACATCAATGGGAAAATTGATGTTAATCGGGTCTTGATTCGCTTGACGCTGCTG” returned a binding signal of 5.32 z-score.

In turn, “CCGATTAACATCAAATCTTTCCCTGATGTTAATCGGGTCTTGATTCGCTTGACGCTGCTG” registered a binding signal of 6.25 z-score.

Sequence “CCGATTAACATCAGGGAATCAGATGATGTTAATCGGGTCTTGATTCGCTTGACGCTGCTG” had a binding signal of 2.02 z-score.

“CCGATTAACATCACGAAAATCCCTGATGTTAATCGGGTCTTGATTCGCTTGACGCTGCTG” had a binding signal of 4.09 z-score.

In turn, “CCGATTAACATCAAGCATCCCCCTGATGTTAATCGGGTCTTGATTCGCTTGACGCTGCTG” yielded a binding signal of 5.87 z-score.

The sequence “CCGATTAACATCAGGGGATTAGATGATGTTAATCGGGTCTTGATTCGCTTGACGCTGCTG” returned a binding signal of 6.46 z-score.

In turn, “CCGATTAACATCAGGGGAGTTAATGATGTTAATCGGGTCTTGATTCGCTTGACGCTGCTG” came in with a binding signal of 4.74 z-score.

Take “CCGATTAACATCACGCAACCCCCTGATGTTAATCGGGTCTTGATTCGCTTGACGCTGCTG”: the binding signal amounted to 4.87 z-score.

“CCGATTAACATCACGTAAACCCCTGATGTTAATCGGGTCTTGATTCGCTTGACGCTGCTG” showed a binding signal of 2.13 z-score.

Regarding “CCGATTAACATCAGGGAATCCACTGATGTTAATCGGGTCTTGATTCGCTTGACGCTGCTG”, the binding signal came out at 3.63 z-score.

The sequence “CCGATTAACATCACGGGTTTTTCTGATGTTAATCGGGTCTTGATTCGCTTGACGCTGCTG” displayed a binding signal of 3.59 z-score.

Consider “CCGATTAACATCAGGGGGATGTATGATGTTAATCGGGTCTTGATTCGCTTGACGCTGCTG”, for which the binding signal came out at 5.85 z-score.

The sequence “CCGATTAACATCAATTCCCGTACTGATGTTAATCGGGTCTTGATTCGCTTGACGCTGCTG” displayed a binding signal of 1.96 z-score.

As for “CCGATTAACATCAGGGGGGGTCATGATGTTAATCGGGTCTTGATTCGCTTGACGCTGCTG”, the binding signal was determined as 1.92 z-score.
